The record followed here is PubChem BioAssay (NCATS).

Records with an inconclusive call do not appear. A number with no mark means an inactive call. Active and inactive are the calls of the source. Calls come from the whole dose curve; as a rule, active = well fitted activation curve with a large enough effect; inconclusive = small, poorly fitted or top-dose-only effect; inactive = no such curve, though single readings can be large or run the other way.
Potency is the fitted concentration of half-maximal effect.

Sequence of Cellular tumor antigen p53 (Homo sapiens) (P04637 whole entry, looked up): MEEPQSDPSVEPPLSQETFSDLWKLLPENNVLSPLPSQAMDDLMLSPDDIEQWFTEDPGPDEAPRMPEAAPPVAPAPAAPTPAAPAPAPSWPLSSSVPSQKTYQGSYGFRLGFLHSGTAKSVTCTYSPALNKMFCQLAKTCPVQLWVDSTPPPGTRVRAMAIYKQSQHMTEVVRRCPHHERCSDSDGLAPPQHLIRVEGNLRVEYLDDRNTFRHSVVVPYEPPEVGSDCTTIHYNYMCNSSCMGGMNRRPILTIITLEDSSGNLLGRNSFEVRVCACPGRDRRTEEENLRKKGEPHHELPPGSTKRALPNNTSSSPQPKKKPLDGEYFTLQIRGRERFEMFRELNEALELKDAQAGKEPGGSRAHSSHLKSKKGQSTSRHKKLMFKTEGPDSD

In the assay the target is Cellular tumor antigen p53 (Homo sapiens) (UniProt P04637). Put plainly: Primary qHTS for small molecule compounds that upregulate eGFP-tagged delta133p53alpha (in N-terminal) cells. (AID 2060322).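 For activation: cells pre-induced with doxycycline then dosed without doxycycline; series mostly up to about 56 µM; 0% = DMSO vehicle and 100% = reference activator.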 Note: nearly all actives have a fitted effect of over 75% in size. The settings on record: NCI-H358 eGFP-delta133p53alpha fluorescence, 24 h; activation: active compounds read high. The procedure, abridged:
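NCI-H358 cells pre-induced 24 h with 10 ng/ml doxycycline for eGFP-delta133p53alpha, plated dox-free and exposed 24 h at 37C to titrated compounds. Fixed, Hoechst-stained; gated GFP peak intensity by laser scanning cytometry, normalized to DMSO (0%) and 57.5 uM 5-azacytidine (100%).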
Turning to `N#CC(=Cc1ccc(O)c(O)c1)C(=O)NCc1ccccc1`, the Potency is 34.3 µM (active).
On to `CC(N)CCCC(C)(C)O` (stereo not given), for which the activation is -2.82%.
On to `C[C@]12CC[C@H]3[C@@H](CCC4=CC(=O)CC[C@@]43C)[C@@H]1CC[C@@H]2C(=O)CO`, for which the activation is -5.86%.
Still for that read-out and setting: the value for `CCCCC(C)(C)[C@H](O)C=C[C@H]1[C@H](O)CC(=O)[C@H]1CC=CCCCC(=O)O` was 1.38%; that for `CC(C)C[C@@H](N)C(=O)O` was -14.2%.
Regarding `CCCCCCCCNC(C)C(O)c1ccc(SC(C)C)cc1` (stereo not given), the Potency was 21.9 µM (active).
With `Cc1ccc(CCn2c3c(c4cc(Cl)ccc42)CN(C)CC3)cn1`, the activation is -20.9%.
The same measure, in the same setting: the value for `CCC(C(=O)O)c1ccc(N2Cc3ccccc3C2=O)cc1` (stereo not given) was 18.6%; that for `NC(=O)C1(N2CCCCC2)CCN(CCCN2c3ccccc3CCc3ccc(Cl)cc32)CC1` was 3.35%.
Same read-out and setting: the same measure for `CC(C)=CCCC(C)=CCCC(C)=CCCC(C)=CCCC(C)=CCCC(C)=CCCC(C)=CCCC(C)=CCCC(C)=CCO`: 8.65%; for `CO[C@H]1C[C@@H]2CC[C@@H](C)[C@@](O)(O2)C(=O)C(=O)N2CCCC[C@@H]2C(=O)O[C@H]([C@H](C)C[C@@H]2CC[C@H](OCCO)[C@H](OC)C2)CC(=O)[C@H](C)C=C(C)[C@@H](O)[C@@H](OC)C(=O)[C@H](C)C[C@H](C)C=CC=CC=C1C`: 24.4%; for `CCCCN=C(N)NC(=N)N`: 9.6%.
Same read-out and setting: the value for `CCNC(=O)[C@H]1O[C@@H](n2cnc3c(N)nc(NCCc4ccc(CCC(=O)O)cc4)nc32)[C@H](O)[C@H]1O` was 29.2%; that for `CS(=O)(=O)c1ccc(-c2cn3ccccc3n2)cc1` was -26.8%.
With `CC=CCC(C)C(O)C1C(=O)NC(CC)C(=O)N(C)CC(=O)N(C)C(CC(C)C)C(=O)NC(C(C)C)C(=O)N(C)C(CC(C)C)C(=O)NC(C)C(=O)NC(C)C(=O)N(C)C(CC(C)C)C(=O)N(C)C(CC(C)C)C(=O)N(C)C(C(C)C)C(=O)N1C` (stereo not given), the activation is -6.27%.
As to `CCCc1ncc(C[n+]2ccccc2C)c(N)n1`, the activation was 13.4%.
On the same count and under the same terms, the value for `CCC(C(=O)OCCN(CC)CC)c1ccccc1` (stereo not given) was -1.67%; that for `CCCCOC(=O)CCCCCCCCC(=O)OCCCC` was -7.53%.
The same measure, in the same setting: the value for `C/C=C/c1ccc(O)c(OC)c1` was -0.837%.
Same read-out and setting: the value for `C[C@]1(Cn2ccnn2)[C@H](C(=O)O)N2C(=O)C[C@H]2S1(=O)=O` was -22.6%; that for `CCCCC(CC)COC(=O)c1ccc(N(C)C)cc1` (stereo not given) was 0.837%.
As for `C=CC(=O)Nc1cccc(Nc2nc(NC3CCC(N(C)C)CC3)nc3c2ncn3C(C)C)c1` (stereo not given), the Potency was 4.85 µM (active).
In the case of `Cc1cc(C)c2nc(-c3ccccn3)cc(C(=O)Nc3ccc(S(=O)(=O)Nc4onc(C)c4C)cc3)c2c1`, the activation was 8.11%.
Take `COC(=O)c1ccc(NC(C)=O)cc1OC`: the activation is -12.6%.
The same measure, in the same setting: the same measure for `C=CCSCC1Nc2cc(Cl)c(S(N)(=O)=O)cc2S(=O)(=O)N1` (stereo not given): -36.8%.
As for `C[C@@]12C(=O)OC(=O)[C@@]1(C)C1CCC2O1`, the Potency is 9.68 µM (active).
As for `Cc1onc(-c2ccccc2)c1C(=O)Cl`, the activation was 6.21%.
Same read-out and setting: the value for `CCc1ccc(C=C2SC(=S)NC2=O)cc1` was 32.5%; that for `NNc1nnc(NN)c2ccccc12` was -35.1%; that for `Nc1nc(=O)n([C@@H]2O[C@H](CO)[C@@H](O)[C@@H]2F)cc1I` was -22%.
The same measure, in the same setting: the value for `CC(C)(C)c1cc(C=O)cc(C(C)(C)C)c1O` was -16.4%.
As to `CCCCCC(C)N` (stereo not given), the activation is 28.8%.
Still for that read-out and setting: the same measure for `O=C(O)c1c(Cl)c(Cl)c(Cl)c(Cl)c1-c1c2cc(I)c(=O)c(I)c-2oc2c(I)c(O)c(I)cc12`: -18.2%; for `COc1c(C)c2c(c(O)c1CC=C(C)CCC(=O)O)C(=O)OC2`: -14.1%.
Same read-out and setting: the same measure for `CC(=O)OC[C@H]1O[C@@H](n2cnc(N)nc2=O)[C@H](OC(C)=O)[C@@H]1OC(C)=O`: -22.3%; for `CSc1nc2cc(Oc3cccc(Cl)c3Cl)c(Cl)cc2[nH]1`: -40.2%; for `Nc1nc(-c2ccccc2)c(Br)c(=O)[nH]1`: -12.6%.
Same read-out and setting: the value for `Cc1ccc2c(c1)c1c3n2CCNC3CCC1` (stereo not given) was -0.837%; that for `CCCCCC[C@@H](CCC)C(=O)O` was -13.4%; that for `CN(C)CC[C@H](c1ccc(Cl)cc1)c1ccccn1` was 26.7%.
